# Experimental data from PubChem BioAssay AID492949 (National Center for Advancing Translational Sciences (NCATS), 2010).
# Inconclusive results are not listed. Values without a mark were called inactive. The source made the active and inactive calls. The call rests on the fitted dose curve; in most records, active means well fitted activation curve with a large enough effect; inconclusive means small, poorly fitted or top-dose-only effect; inactive means no such curve, though single readings can be large or run the other way.
# Molecular target: Relaxin receptor 1 (Homo sapiens) (UniProt Q9HBX9)
# Sequence (Q9HBX9 whole entry, looked up): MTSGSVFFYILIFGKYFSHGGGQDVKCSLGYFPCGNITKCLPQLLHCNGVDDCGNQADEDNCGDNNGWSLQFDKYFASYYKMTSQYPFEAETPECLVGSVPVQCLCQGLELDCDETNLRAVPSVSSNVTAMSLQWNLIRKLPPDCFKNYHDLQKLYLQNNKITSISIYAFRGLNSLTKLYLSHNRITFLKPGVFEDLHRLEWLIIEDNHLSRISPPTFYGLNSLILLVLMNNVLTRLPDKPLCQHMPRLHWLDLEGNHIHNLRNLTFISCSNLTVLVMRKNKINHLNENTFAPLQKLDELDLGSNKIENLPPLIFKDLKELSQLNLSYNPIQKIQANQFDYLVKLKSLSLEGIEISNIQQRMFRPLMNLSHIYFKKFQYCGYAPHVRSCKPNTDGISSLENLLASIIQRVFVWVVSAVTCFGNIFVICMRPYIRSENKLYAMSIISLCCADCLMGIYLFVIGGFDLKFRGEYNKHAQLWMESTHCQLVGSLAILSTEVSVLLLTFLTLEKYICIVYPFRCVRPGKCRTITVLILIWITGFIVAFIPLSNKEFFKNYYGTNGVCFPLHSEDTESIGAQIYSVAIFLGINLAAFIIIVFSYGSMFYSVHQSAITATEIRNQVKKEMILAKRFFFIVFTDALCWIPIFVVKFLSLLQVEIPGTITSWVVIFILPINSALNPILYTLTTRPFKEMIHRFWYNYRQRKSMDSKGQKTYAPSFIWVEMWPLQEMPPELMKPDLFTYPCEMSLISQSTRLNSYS
# Test: qHTS Assay for Agonists of the Relaxin Receptor RXFP1: THP1 Hit Validation; further: nearly all actives have a fitted effect of over 60% in size;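 on activation: 0% = buffer alone basal and 100% = 29 nM porcine relaxin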
# Conditions: THP1-RXFP1 cells, cAMP TR-FRET, 30 min; series mostly up to 115 µM; activation: at the top concentration
# Source text: The relaxin hormone is involved in the variety of biological functions in normal tissues and diseases. The role of relaxin is well-established in female reproduction and parturition, mammary gland and endometrial development, maintenance of myometrial quiescence during pregnancy. Relaxin signaling through its G protein-coupled receptor (GPCR) RXFP1 results in ECM remodeling through regulation of collagen deposition, cell invasiveness, proliferation and overall tissue homeostasis. […] Recombinant human relaxin (rhRlx) is currently being tested in clinical trials as a protective agent in congestive heart failure, in treating severe preeclampsia, and as an anti-fibrotic agent in systemic sclerosis.
# Upon relaxin binding RXFP1 activation leads to the activation of adenylate cyclase (AC) via Gs. cAMP will activate PKA, which phosphorylates many signaling proteins. Thus, detection of cAMP increase is an easy and reliable indication of relaxin receptor activation. To screen for agonists of the relaxin receptor, a THP1 cell line stably transfected with RXFP1 was used. RXFP1 activation was assayed by changes in cAMP levels as detected with a time-resolved fluorescence energy transfer (TR-FRET) cAMP detection kit.
# NIH Chemical Genomics Center [NCGC]
# NIH Molecular Libraries Probe Production Centers Network [MLPCN]
# Assay Submitter (PI): Alexander Agoulnik
# NCGC Assay Protocol Summary:
# This is a cell-based assay for cAMP second messenger response to screen for agonists of the RXFP1 receptor. The assay was conducted in the presence of a PDE4 inhibitor (Ro 20174). The cells were lysed and the cAMP levels were measured with a TR-FRET cAMP kit. Presence of cAMP in the cell lysate disrupts binding between the cryptate-labeled anti-cAMP and d2-labeled cAMP pair, leading to a decrease in the TR-FRET signal. Data were normalized to the controls for basal activity (buffer only) and 100% activity (29 nM porcine relaxin). The EC50 values were determined from concentration-response data modeled with the standard Hill equation
# 1536-well assay protocol for the THP1 RXFP1 cAMP assay:
# (1) Add 3 ul THP1 RXFP1 cell culture. 2000 cells/well in DMEM/F12, 10% FBS, 1x Pen/Strep (dispensed offline with MultiDrop Combi).
# (3) Add 23 nl compounds in DMSO solution. Final concentration was 0.5 - 58 uM.
# (4) Incubate 30 min at 37C, 5% CO2.
# (5) Add 1 ul cAMP-d2 in lysis buffer (HTRF cAMP HiRange kit, CisBio).
# (6) Add 1 ul anti-cAMP antibody-cryptate in lysis buffer (HTRF cAMP HiRange kit, CisBio).
# (7) Incubate 30 min at room temperature.
# (6) Detect the assay plate in a ViewLux plate reader (PerkinElmer) with Ex=320 nm, Em1=615 nm and Em2=665 nm.
# Keywords: relaxin, RXFP1, RXFP2, G-protein coupled receptor, cAMP, agonist, high throughput screening, MLSMR, MLSCN, NIH Roadmap, qHTS and NCGC
# Potency means the concentration at half of the fitted maximal effect.
SMILES,activation,Potency
Cc1cccc(-c2nnc(SCC(=O)NC3CC3)n2C)c1,-35.5%,
CCN(CC)c1ccc(S(=O)(=O)N2CCOCC2)cc1NC(=O)CSc1nncn1C,,15.4 µM (active)
O=C(Nc1ccccc1C(=O)Nc1ccc(F)cc1)c1ccco1,2.44% [at 125 µM],
O=C(Nc1ccccc1C(=O)NCc1ccco1)c1ccccc1,7.28% [at 125 µM],
CCc1ccc(-c2nc3ccc(Br)cc3c(C(=O)O)c2C)s1,,6.15 µM (active)
CC1(C)O[C@@H]2[C@H](O1)[C@@H](COS(=O)(=O)O)O[C@H]2n1cnc2c(N)ncnc21,,5.48 µM (active)
COc1ccc(CN2C(=O)c3cccnc3C2=O)cc1S(=O)(=O)NC1CCCCC1C (stereo not given),,27.5 µM (active)
CCOC(=O)c1sc(=NC(=O)c2ccc(S(=O)(=O)N(C)c3ccccc3)cc2)n(C)c1C,,34.6 µM (active)
O=C(O)c1ccc(N=C2NC(=O)C(CO)(CO)S2)cc1,28.2%,
CCN(CC)S(=O)(=O)c1ccc(C)c(NC(=O)Cn2cnc3cc([N+](=O)[O-])ccc3c2=O)c1,,12.3 µM (active)
Cc1ccccc1NC(=O)c1ccccc1NC(=O)c1ccco1,5.35% [at 125 µM],
Cc1cccn2c(=O)c(/C=C3\SC(=S)NC3=O)c(NCCCN3CCOCC3)nc12,,4.88 µM (active)
Brc1ccc2ncnc(NCc3cccnc3)c2c1,,48.9 µM (active)
Cc1cc(C)c(NC(=O)CS(=O)CC(=O)Nc2ccc(F)cc2F)c(C)c1 (stereo not given),-5.33%,
CN1C(=O)c2ccc(C(=O)Nc3ccc(Br)cn3)cc2C1=O,,21.8 µM (active)
CC(C)n1cnc2c(N(C)c3cccc(Cl)c3)nc(N(CCO)CCO)nc21,-3.44%,
CC(NC(=O)c1ccccc1NC(=O)c1ccco1)C(=O)O (stereo not given),6.72% [at 125 µM],
COc1ccccc1NC(=O)CCCc1nnc2n(C)c(=O)c3sccc3n12,,15.4 µM (active)
COC(=O)[C@@H]1C[C@@]2(O)[C@H](O)[C@H](O)[C@H](O)C[C@H]2N1Cc1cc(F)ccc1F,3.47%,
O=C(Nc1cc(S(=O)(=O)N2CCOCC2)ccc1N1CCOCC1)c1cn2ccccc2n1,,8.7 µM (active)

SMILES,activation,Potency
CCC(Sc1ccc2nnc(-c3cccnc3)n2n1)C(=O)OC (stereo not given),,19.4 µM (active)
Cc1ccc(C(=O)Nc2ccccc2C(N)=O)o1,10.3% [at 125 µM],
O=C(Nc1ccccc1C(=O)NCc1ccccc1)c1ccco1,4.79% [at 125 µM],
O=C(Nc1ccccc1C(=O)NCCc1ccccc1)c1ccco1,3.22% [at 125 µM],
O=c1oc2cc(O)c(Cl)cc2c2ccccc12,,8.68 µM (active)
O=C(Nc1ccccc1C(=O)NCc1ccc(Cl)cc1)c1ccco1,10.3% [at 125 µM],
Cc1cc(NC(=O)c2ccccc2F)nc2c1c(=O)oc1ccccc12,,19.4 µM (active)
O=C(Nc1ccccc1)c1ccccc1NC(=O)C1CCCCC1,-4.77% [at 125 µM],
O=C(Nc1cccc(C(F)(F)F)c1)c1ccccc1NC(=O)C1CCCCC1,,inactive
Cc1ccc(CN(C)C(=O)c2ccccc2NC(=O)c2ccccc2)o1,6.8% [at 125 µM],
COc1ccc(CC(=O)N/N=C/c2cccnc2)cc1OC,-3.65%,
c1ccc(COn2nnc3ccccc32)c(COn2nnc3ccccc32)c1,9.12% [at 43.1 µM],
COc1ccc(/C=C2/SC(=O)N(CC(=O)Nc3cc(C)on3)C2=O)cc1OC,-94.2%,
O=C(Nc1ccccc1C(=O)N1CCOCC1)c1ccco1,3.58% [at 125 µM],
O=C(Nc1ccccc1C(=O)N1CCCCC1)c1ccco1,1.27% [at 125 µM],
O=C(Nc1ccccc1C(=O)NCCN1CCOCC1)c1ccco1,10.5% [at 125 µM],
O=C(Nc1ccccc1C(=O)NCCc1ccc(O)cc1)c1ccco1,-0.992% [at 125 µM],
CC(=O)C1C(c2ccccc2)c2c(noc2C)CC1(C)O (stereo not given),3.3%,
CC1(C)Cc2c(sc3c2c2ncnn2c2nnc(SCC(=O)NCc4ccco4)n32)CO1,,5.49 µM (active)
COC(=O)Cn1cnc2c(C#N)c3n(c2c1=O)CCCC3,,24.5 µM (active)
